Compounds without any hit were thinned out: in the full panel of roughly 83,000, 20% have a hit.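 Treatment: one concentration, 48 hours, 96-well format. Scoring: percent growth, with anything below 10 considered active.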 Values without a mark were called inactive. Active and inactive are the calls of the source.
Tests used:
Experiment in all cases: NCI-60 one-dose screen, 48 h (100 = growth as untreated, 0 = no growth, -100 = all killed)
Details in all cases: 10 µM unless noted
DU-145 prostate = system: DU-145 prostate
K-562 leukemia = system: K-562 leukemia
MALME-3M melanoma = system: MALME-3M melanoma
MDA-MB-231 breast = system: MDA-MB-231 breast
RXF 393 renal = system: RXF 393 renal
SF-268 CNS = system: SF-268 CNS
SF-295 CNS = system: SF-295 CNS
SF-539 CNS = system: SF-539 CNS
UACC-257 melanoma = system: UACC-257 melanoma
M14 melanoma = system: M14 melanoma

SMILES	growth (DU-145 prostate)	growth (K-562 leukemia)	growth (MALME-3M melanoma)	growth (MDA-MB-231 breast)	growth (RXF 393 renal)	growth (SF-268 CNS)	growth (SF-295 CNS)	growth (SF-539 CNS)	growth (UACC-257 melanoma)	growth (M14 melanoma)
NCCCCCCNc1cc(-c2cccc(OC(F)(F)F)c2)nc2ccc(N3CCCC3)cc12	-17.4% (active)	-52.6% (active)	-93.8% (active)	-79.9% (active)	-90.8% (active)	-3.93% (active)	-69.1% (active)	-87.6% (active)	-67.7% (active)	-71.4% (active)
O=C(Nc1ccc(F)cc1)Nc1ccc(NC(=O)c2cc(Cl)nc3ccccc23)cc1	57%	58.5%	53.7%	45.9%	86.9%	68.1%	64.6%	35.6%	79.8%	74.3%
NC1[C@H](c2c[nH]c3ccccc23)c2c([nH]c3ccccc23)[C@H]1c1c[nH]c2ccccc12 (stereo not given in full)	95.3%	90.8%	88.9%	75.7%	104%	84.4%	92.9%	100%	111%	92.3%
O=S(=O)(Nc1ccc(-n2cnc3cc(-c4ccc(O)cc4)ccc32)cc1)c1ccccc1	105%	65.4%	100%	85.1%	103%	78.4%	87.9%	67.3%	106%	85.1%
COc1cc2nc(-c3ccc(Cl)cc3)cc(OCCCN3CCCCC3)c2cc1OC	40.9%	14.3%	46.1%	27.4%	39.1%	57.5%	-51.3% (active)	49.5%	-0.848% (active)	-28.2% (active)
COc1cc2nc(-c3ccc(C(F)(F)F)cc3)cc(OCCN3CCCCC3)c2cc1OC	70.9%	53.4%	74.4%	54.1%	62.4%	75.8%	77.5%	74.4%	36.6%	-11.8% (active)
Cc1ccc(-n2c3c(c(-c4ccccc4)c2-c2ccccc2)C2=NCCN2C=N3)cc1	95%	64.2%	97.9%	80.5%	101%	96.2%	99.2%	95.4%	104%	95.7%
Cc1ccc(-n2cc(-c3ccccc3)c3c2N=NN2CCN=C32)cc1	113%	87%	104%	85.9%	109%	96.8%	96.5%	101%	113%	104%
CC(=O)c1cc2c(N)c(C(=O)Nc3cccc4ccncc34)sc2nc1C	109%	82.2%	101%	93%	104%	98.5%	85%	94.1%	96.2%	75.8%
O=S(=O)(NCCNc1nccc(-c2c(-c3cccc(O)c3)nc3occn23)n1)c1cccc(F)c1	104%	70.8%	4.35% (active)	69.4%	91.6%	93.1%	106%	111%	39.7%	35.9%
C=C1C(=O)O[C@H]2[C@H]1CC/C(COC(=O)NCc1c[nH]c3ccc(F)cc13)=C\CC[C@@]1(C)O[C@@H]21	-62.9% (active)	1.89% (active)	-68.8% (active)	-57.5% (active)	-88.5% (active)	36%	61.2%	-52.6% (active)	14.3%	-50.8% (active)
C=C1C(=O)O[C@H]2[C@H]1CC/C(C(=O)NCCCCCNC(=O)/C1=C/CC[C@@]3(C)O[C@H]3[C@H]3OC(=O)C(=C)[C@@H]3CC1)=C\CC[C@@]1(C)O[C@@H]21	104%	114%	96.2%	106%	110%	96.1%	105%	105%	97.7%	92.3%
O=C(Cn1c[n+](CC(=O)c2ccc([N+](=O)[O-])cc2)c2ccccc21)Nc1cccc2cccnc12	85.1%	38.2%	81.4%	50.5%	97.6%	65.1%	101%	87.8%	48.6%	78.4%
COc1cccc(-c2nc3occn3c2-c2ccnc(NCCNS(=O)(=O)c3ccc(C(F)(F)F)cc3)n2)c1	96.4%	71.6%	107%	87.2%	90.8%	88.2%	99.1%	104%	121%	102%
COc1ccc(NC(N)=NCCCOc2ccc(F)cc2)cc1	48.5%	91.5%	96.6%	93.8%	104%	77.7%	70.9%	71.7%	25.4%	69.1%
CC(C)(C)CC(C)(C)n1nnnc1C(NC12CC3CC(CC(C3)C1)C2)c1ccccc1 (stereo not given)	96.5%	73.1%	99.2%	81.4%	85.9%	83.3%	75.9%	95.7%	89.1%	82.8%
COc1cc2oc(-c3cccc(C(=O)Nc4ccc5c(c4)OCO5)c3)cc(=O)c2c(O)c1OC	80.4%	94.5%	88.1%	68.1%	81.5%	58.7%	92.1%	88.8%	78.2%	89.7%
COc1ccccc1NC(=O)C1CC(c2ccc(F)cc2)=NO1 (stereo not given)	106%	95%	100%	98.5%	97%	97.4%	96.2%	95.5%	107%	104%
CCN(CC)CCn1c(=O)c2cc(OC)c(OC)cc2c2ccc3cc4c(cc3c21)OCO4	24.1%	33.4%	17.2%	54.8%	8.86% (active)	35.6%	24.5%	-7.07% (active)	41.3%	10.6%
COc1cccc(C(=O)NNc2nc(Cl)nc(N3CCN(C(c4ccccc4)c4ccccc4)CC3)n2)c1	101%	-34.7% (active)	84.1%	59%	78.4%	99.3%	96.3%	90.8%	88.4%	45.4%
Cn1cc(CC2CC(=O)N(c3ccccc3)C2=O)sc1=NC(=O)c1ccccc1 (stereo not given)	103%	104%	89.9%	111%	92.2%	96.2%	102%	99.8%	98%	90.9%
Cc1cc(C)c(S(=O)(=O)Oc2ccccc2[N+](=O)[O-])c(C)c1	15.7%	22.1%	21%	33.2%	4.44% (active)	37.2%	-7.8% (active)	-8.46% (active)	32.4%	14.2%
O=C(CCN1CCCC1)Nc1ccc2c(Nc3ccc(Br)cc3)c3ccccc3nc2c1	-70.8% (active)	-43.1% (active)	-86.2% (active)	-49.4% (active)	47%	-7.83% (active)	46.3%	-67.9% (active)	-48.4% (active)	-75% (active)
CCCCOc1ccc(/C=N/Nc2cc(C)nc3ccc(Br)cc23)cc1	16.4%	-2.5% (active)	-66.9% (active)	48.5%	-72% (active)	88.3%	-80.3% (active)	-79.3% (active)	96.3%	4.9% (active)
Cn1ccnc1C(=O)/C=C/c1ccc(CC(=O)NC2CCCCC2)cc1	6.25% (active)	18%	92%	65.1%	73.2%	40.9%	77.8%	63.7%	84.8%	89.8%
CCCCCCCCO/N=C\c1c2c(O)c3c(O)c(C)c4c(c3c1O)C(=O)C(C)(O/C=C\C(OC)C(C)C(OC(C)=O)C(C)C(O)C(C)C(O)C(C)/C=C\C=C(\C)C(=O)N2)O4 (stereo not given)	32.9%	16.7%	40.7%	12.7%	38.7%	43.1%	4.44% (active)	42.9%	8.62% (active)	27%

Reference: PubChem BioAssay (NCI)
